Where “and” joins values, the source holds several entries; their conditions need not be identical. Equal entries are not always repeated. Results filed as inconclusive are left out. Where a call stands in place of a potency, no number is given. A number with no mark means an inactive call. Calls of active or inactive are those of the source. The call rests on the fitted dose curve; in most records, active means well fitted cell-killing curve with a large enough effect in the repeat runs; inconclusive means weak or mixed curves, or effect the other way; inactive means flat fitted curve, though single readings scatter.
What was measured:
[1] = cAMP Responsive Elements (CRE) small molecule antagonists, cell-based qHTS assay: qHTS cell viability counter screen (AID 2060913); details: CRE-bla HEK293T viability, CellTiter-Glo luminescence, 5 h; series mostly up to 92.4 µM; further: nearly all actives have a fitted effect of over 40% in size
Outline: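 Cytotoxicity read in the same wells as the CRE-bla HEK293T antagonist assay: after 3 h compound with 0.25 uM NKH477 final and 2 h beta-lactamase substrate, CellTiter-Glo luminescence measured.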

[2] = cAMP Responsive Elements (CRE) small molecule agonists, cell-based qHTS assay: qHTS cell viability counter screen (AID 2060914); details: CRE-bla HEK293T viability, CellTiter-Glo luminescence, 5 h; series mostly up to 92.4 µM;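 further: viability read after 3 h of compound exposure; nearly all actives have a fitted effect of over 50% in size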
Outline: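 Cytotoxicity counter screen multiplexed with the CRE-bla reporter assay in HEK 293T cells: 3 h compound exposure at 37 °C, followed by CellTiter-Glo luminescence measured in the same wells.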
Potency means the concentration at half of the fitted maximal effect.

Row | SMILES | Potency [1] | Potency [2] | viability change, negative = cytotoxic [1] | activity change, negative = cytotoxicity [2]
1 | O=c1cc(-c2ccc(O)cc2)oc2cc(O)cc(O)c12 | inactive | inactive | – | –
2 | O=C(O)[C@@H]1[C@H]2C[C@H]3c4[nH]c5ccccc5c4CCN3C[C@@H]2CC[C@@H]1O | inactive | inactive | – | –
3 | CC(c1cc2ccccc2s1)N(O)C(N)=O (configuration not stated) | inactive | inactive | – | –
4 | CCCCCCCCCCCCc1ccccc1 | inactive | inactive | – | –
5 | CC(C)(C(=O)c1cccnc1)c1cccnc1 | inactive | inactive | – | –
6 | O=C1OC(=O)c2c(Br)c(Br)c(Br)c(Br)c21 | inactive | inactive | – | –
7 | CC(=O)[C@H]1[C@H](C#N)C[C@H]2[C@@H]3CC=C4C[C@@H](O)CC[C@]4(C)[C@H]3CC[C@@]21C | inactive | inactive | – | –
8 | OCCc1ccncc1 | inactive | inactive | – | –
9 | C#Cc1cccc(Nc2ncnc3cc(OCCOC)c(OCCOC)cc23)c1 | inactive | inactive | – | –
10 | C=C(C)C(=O)OCC(C)C | inactive | inactive | – | –
11 | C=C(C)C(=O)OCCCCCC | inactive | inactive | – | –
12 | C=C1C[C@]23C[C@@]1(O)CC[C@H]2[C@@]12C=C[C@H](O)[C@@](C)(C(=O)O1)[C@H]2[C@@H]3C(=O)O | inactive | inactive | – | –
13 | O=C1CC(c2ccc(Cl)cc2)CC(=O)N1 | inactive | inactive | – | –
14 | CC[C@H]1OC(=O)[C@H](C)[C@@H](O[C@H]2C[C@@](C)(OC)[C@@H](O)[C@H](C)O2)[C@H](C)[C@@H](O[C@@H]2O[C@H](C)C[C@H](N(C)C)[C@H]2O)[C@](C)(O)C[C@@H](C)CN(C)[C@H](C)[C@@H](O)[C@]1(C)O | inactive | inactive | – | –
15 | NNc1ccc(C(=O)O)cc1 | inactive | inactive | – | –
16 | Cc1ccccc1C=O | inactive | inactive | – | –
17 | N#Cc1ccc(C(c2ccc(C#N)cc2)n2cncn2)cc1 | inactive | inactive | – | –
18 | Cc1cc2c(cc1C(F)(F)F)N(C(=O)Nc1ccc(Oc3cccnc3C)nc1)CC2 | inactive | inactive | – | –
19 | CC(C)CO | inactive | inactive | – | –
20 | CCC(C)(C)c1cc(O)c(C(C)(C)CC)cc1O | inactive | inactive | – | –
21 | CCCCCOc1ccccc1/C(=C\SC)n1ccnc1 | inactive | inactive | – | –
22 | CCOC(CN1CCN(CC(C)C(=O)c2ccccc2)CC1)c1ccccc1 (configuration not stated) | – | – | 1.27% [at 18.9 µM] | -1.12% [at 18.9 µM]
23 | CC(C)C/C=C(\C=O)c1ccccc1 | inactive | inactive | – | –
24 | CN(C)c1cccc(O)c1 | inactive | inactive | – | –
25 | C=CCN1CCc2nc(N)sc2CC1 | inactive | inactive | – | –
26 | C=CCCCCCCCCC(=O)OCC | inactive | inactive | – | –

Row | SMILES | Potency [1] | Potency [2] | viability change, negative = cytotoxic [1] | activity change, negative = cytotoxicity [2]
27 | CC1OCCC1=O (configuration not stated) | inactive | inactive | – | –
28 | CCC(C)OC(=O)c1ccc(O)cc1 (configuration not stated) | inactive | inactive | – | –
29 | CC(=O)OC(C(=O)c1ccccc1)c1ccccc1 (configuration not stated) | inactive | inactive | – | –
30 | O=C(O)Cc1sc(-c2ccccc2)nc1-c1ccc(Cl)cc1 | inactive | inactive | – | –
31 | C/C=C/c1ccc(OC)c(OC)c1 | inactive | inactive | – | –
32 | CCn1cc(C(=O)O)c(=O)c2cc(F)c(N3CCNC(C)C3)c(F)c21 (configuration not stated) | inactive | inactive | – | –
33 | [Cl][Pt-2]([Cl])([Cl])[Cl] | inactive | inactive | – | –
34 | C[Si](C)(C)O[Si](C)(C)O[Si](C)(C)C | inactive | inactive | – | –
35 | CCOc1ccc2nc(N)sc2c1 | inactive | inactive | – | –
36 | CC(C)(N=C=O)c1cccc(C(C)(C)N=C=O)c1 | inactive | inactive | – | –
37 | CCN(CC)CCNC(=O)c1ccc(N)cc1 | inactive | inactive | – | –
38 | CCCCCCCCCCCCc1ccccc1O | 53.8 µM (active) and 32 µM (active) | 60.3 µM (active) and 54.5 µM (active) | – | –
39 | O=C(O)c1ccc(C(=O)O)cc1 | inactive | inactive | – | –
40 | CC(=O)OCC(C)OC(C)=O (configuration not stated) | inactive | inactive | – | –
41 | COc1ccc(NS(=O)(=O)c2ccc(N)cc2)nn1 | inactive | inactive | – | –
42 | CN1C(=O)c2ccccc2C1=O | inactive | inactive | – | –
43 | CC(=O)c1ccccc1[N+](=O)[O-] | inactive | inactive | – | –
44 | CCCCCCCC/C=C\CCCCCCCC(=O)O | inactive | inactive | – | –
45 | [Ca+2] | inactive | inactive | – | –
46 | O=[N+]([O-])c1ccc(Cl)cc1Cl | inactive | inactive | – | –
47 | CCCCCCCCCI | inactive | inactive | – | –
48 | CC(=O)C1(C)CC2=C(CCCC2(C)C)CC1C (configuration not stated) | inactive | inactive | – | –
49 | CC(=O)Nc1ccc(OCCOCCOc2ccc(NC(C)=O)cc2)cc1 | inactive | inactive | – | –
50 | C=COCCCC | inactive | inactive | – | –
51 | COc1cc2nc(Cl)nc(N)c2cc1OC | inactive | inactive | – | –
